The source of these data is PubChem BioAssay.

Where “and” joins values, the source holds several entries; their conditions need not be identical. Equal entries are not always repeated. Calls of active or inactive are those of the source. Unless noted, no stated cut-off is given here; in the data, active means parasite load remaining mostly below about 12% (no sharp cut-off); inactive means mostly above about 10%.

The nature of test [1]: Wnt pathway potentiators raising nuclear beta-catenin – imaging, WNT3A-conditioned medium, mouse C2C12, NPC library, primary screen (AID 1117326; in the data active means nuclear beta-catenin stimulation mostly above about 4.2%, no sharp cut-off; inactive means mostly below about 10%). The following applies: stronger effect = higher value.
Test [2] is described as follows: stimulators of insulin release from INS-1E, primary screen, cell-based, 5 mM glucose, NPC library (AID 1117329;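 active means compound raises insulin release from rat beta cells at 5 mM glucose, no numeric limit stated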). The conditions noted are these: rat INS-1E insulin secretion, at 10 µM, stronger effect = higher value.
Test [3] in a line: growth inhibition of GSK3B-pretreated HCT116 cells – cell-based, CellTiter-Glo, 0.2 to 20 µM (AID 1117336;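 active means compounds lowering colon cancer cell viability after pretreatment blocking the GSK3B kinase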). The conditions noted are these: HCT116 viability after GSK3B inhibitor, at 20 µM, stronger effect = higher value. In general terms: In ATP-based viability assays light output follows the ATP content of the culture.
Test [4] can be described thus: inhibition of endothelial tube formation, primary screen, imaging, VEGF stimulated, CD31 staining, tube area, NPC library (AID 1117340;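 active means compound that reduces growth-factor-driven endothelial tube area in a mixed cell culture, no cutoff stated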). The following applies: VEGF-stimulated ADSC/ECFC co-culture, at 10 µM, stronger effect = higher value.
Test [5] can be described thus: GLP1 release stimulators, primary, NCI-H716, NPC library (AID 1117341;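 active means compound raises GLP1 secretion from the human gut endocrine cells, with no numeric limit stated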). The following applies: NCI-H716 cells, at 10 µM, stronger effect = higher value.
Test [6] is described as follows: HCT116 colon cancer cell growth inhibition, primary screen, CellTiter-Glo luminescence, NPC library (AID 1117342;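 active means compounds that lower survival of HCT116 colon cancer cells in the luminescence readout, no numeric limit stated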). The following applies: at 20 µM (top of the series).
Test [7] in a line: reduced SW480 viability measured with CellTiter-Glo, NPC library, primary (AID 1117343;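 active means compounds that lower viability of the colon cancer cells in the luminescence readout, with no numeric limit stated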). The conditions noted are these: CellTiter-Glo luminescence; at 20 µM (top of the series).
Test [8] is described as follows: NPC library primary testing for decreased DLD-1 cell viability via CellTiter-Glo (AID 1117346;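 active means compounds that lower survival of DLD-1 colon cancer cells in the luminescence readout, no cutoff given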). The conditions noted are these: DLD-1 viability, CellTiter-Glo luminescence; at 20 µM (top of the series).
The target in test [9] is 6-phosphogluconate dehydrogenase, decarboxylating (Homo sapiens) (UniProt P52209). Description: inhibition of human phosphogluconate dehydrogenase – biochemical, recombinant enzyme, NADPH absorbance, primary screen (AID 1159550;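 active means at least 20% inhibition of 6-phosphogluconate dehydrogenase activity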). The following applies: recombinant 6PGD, NADPH absorbance 341 nm; at 10 µM; stronger effect = higher value.
Chain of 6-phosphogluconate dehydrogenase, decarboxylating (Homo sapiens) (P52209 whole entry, looked up, the tested form may be a part): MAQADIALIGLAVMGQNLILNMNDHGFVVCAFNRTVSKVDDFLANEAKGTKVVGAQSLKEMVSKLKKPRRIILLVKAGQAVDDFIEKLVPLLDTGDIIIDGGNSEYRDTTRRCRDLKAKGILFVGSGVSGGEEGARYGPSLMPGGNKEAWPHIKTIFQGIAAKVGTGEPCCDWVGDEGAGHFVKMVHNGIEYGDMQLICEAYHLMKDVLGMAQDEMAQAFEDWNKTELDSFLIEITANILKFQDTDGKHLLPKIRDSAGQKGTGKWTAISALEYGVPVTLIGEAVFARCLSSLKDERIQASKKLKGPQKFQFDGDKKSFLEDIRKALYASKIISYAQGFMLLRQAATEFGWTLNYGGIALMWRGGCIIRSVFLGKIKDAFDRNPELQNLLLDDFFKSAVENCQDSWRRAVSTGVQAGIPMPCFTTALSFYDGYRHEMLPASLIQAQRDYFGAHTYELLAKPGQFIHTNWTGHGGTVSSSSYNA
Test [10] has as its target Mitogen-activated protein kinase 7 (Homo sapiens) (UniProt Q13164). The test is described as follows: Gal4-ERK5 driven luciferase induction – cell-based, HTS, primary screen (AID 1508626;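 active means luciferase signal above three times the same-plate solvent-only control wells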;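 further: luciferase driven by Gal4-ERK5 fusion binding five Gal4 sites before minimal TATA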). The conditions noted are these: HeLa Gal4-ERK5 transactivation, 18 h, at 5 µM, stronger effect = higher value.
Test [11] is described as follows: EMT-state selective cytotoxicity in co-culture – imaging, PC-3E GFP, TEM4-18 mCherry, primary screen (AID 1345086;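 active means compounds killing one labelled cell type while sparing the other, by normalised counts and ratio limits, not self-fluorescent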;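 on all read-outs here: cells exposed to compound for 72 h before imaging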;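 on red/green cell ratio (normalised): normalised mesenchymal count divided by normalised epithelial count so high means epithelial killing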). The conditions noted are these: PC-3E GFP / TEM4-18 mCherry co-culture, imaging cell counts, at 1 µM; for red/green cell ratio (normalised): actives lie on both sides.
A short description of test [12]: P. berghei load reduction in hepatocytes – cell-based, HepG2, luciferase luminescence, HepG2 viability, primary screen (AID 624349).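 Further: 100% = mean of DMSO negative control wells on the same plate.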 The following applies: P. berghei liver stage in HepG2, luciferase luminescence, concentration not given here; parasite load remaining: stronger effect = lower value; viability: measured here: HepG2 viability without parasites.
For test [13], the system named is Aerobactin synthetase IucA (Klebsiella pneumoniae hvKP1). The test is described as follows: IucA enzyme inhibition, primary screen, biochemical, Spectrum library (AID 1346200; call rule not given here;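 further: 100% = wells without compound and 0% = wells lacking enzyme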). The following applies: malachite green pyrophosphate, A620, at 8 µM, stronger effect = lower value.
Test [14] is described as follows: MELAS cybrid and Rieske KO viability enhancers – cell-based, MELAS cybrids, Rieske KO mouse fibroblasts, CellTiter-Glo, primary screen (AID 1508586;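 active means mean z-score across replicates of 1.96 or higher in either the MELAS or the Rieske mutant cell line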;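 further: z relative to plate mean and SD of compound and empty wells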). The conditions noted are these: low glucose.
The target of test [15] is NAD(+) hydrolase SARM1 (Homo sapiens) (UniProt Q6SZW1). The test is described as follows: blocking NAD cleavage by SARM1 SAM-TIR – cell lysate, NAD-Glo luminescence (AID 1508614;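 active means compound whose remaining NAD level is above about 45 nM, limit read from the data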). The following applies: SAM-TIR HEK293T lysate NADase, at 1 µM, stronger effect = higher value.
Chain of NAD(+) hydrolase SARM1 (Homo sapiens) (Q6SZW1 whole entry, looked up): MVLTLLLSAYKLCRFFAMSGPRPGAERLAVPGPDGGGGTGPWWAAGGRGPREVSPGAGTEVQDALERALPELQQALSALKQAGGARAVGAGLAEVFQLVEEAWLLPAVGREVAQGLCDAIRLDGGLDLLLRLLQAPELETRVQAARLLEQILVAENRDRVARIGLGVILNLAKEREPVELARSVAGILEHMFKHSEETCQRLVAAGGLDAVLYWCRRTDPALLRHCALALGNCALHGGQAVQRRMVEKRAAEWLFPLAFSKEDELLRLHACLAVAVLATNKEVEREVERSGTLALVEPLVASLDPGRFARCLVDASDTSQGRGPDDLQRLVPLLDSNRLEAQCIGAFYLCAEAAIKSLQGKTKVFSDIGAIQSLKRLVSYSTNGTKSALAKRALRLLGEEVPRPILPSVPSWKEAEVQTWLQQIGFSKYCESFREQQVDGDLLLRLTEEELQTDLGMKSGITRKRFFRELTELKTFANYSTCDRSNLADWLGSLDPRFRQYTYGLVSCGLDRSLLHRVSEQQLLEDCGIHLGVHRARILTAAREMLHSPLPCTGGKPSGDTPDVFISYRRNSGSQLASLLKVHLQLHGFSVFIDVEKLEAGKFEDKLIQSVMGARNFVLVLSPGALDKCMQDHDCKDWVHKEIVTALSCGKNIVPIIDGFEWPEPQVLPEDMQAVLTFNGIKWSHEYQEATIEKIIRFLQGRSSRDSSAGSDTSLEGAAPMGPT
Test [16] is described as follows: galactose survival enhancers in mitochondrial complex I cybrids – cell-based, galactose medium, ATP luminescence, primary screen (AID 1645843;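 active means z-score of at least 1.8 in each of two replicates, scored against plate mean and spread of sample wells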;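 further: positive z means more ATP and so rescue of galactose-driven cybrid death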). The following applies: complex I mutant cybrid cells, 72 h, stronger effect = higher value.
The nature of test [17]: viability loss with induced miR-34 in A549 – imaging, A549 dox-inducible miR-34, nuclei and caspase counts, primary screen (AID 1347080;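 active means compounds whose cell count with miR-34 switched on is under 0.7 times the count with it off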). The conditions noted are these: A549 miR-34 inducible, Hoechst nuclei count, 48 h.
The mark [18] stands for this setting: measured here: epithelial PC-3E GFP cell survival.
Setting [19] is: measured here: mesenchymal TEM4-18 mCherry cell survival.
Setting [20] is: MELAS cybrid survival, CellTiter-Glo 48 h, stronger effect = higher value.
[21] abbreviates: Rieske KO mouse fibroblast survival, CellTiter-Glo 72 h.
Setting [22] is: measured here: relative caspase fold change +Dox/-Dox.
[23] abbreviates: measured here: total cells with miR-34 induction, stronger effect = lower value.
The mark [24] stands for this setting: measured here: total cells without miR-34 induction.

Chain of Mitogen-activated protein kinase 7 (Homo sapiens) (Q13164 whole entry, looked up, the tested form may be a part): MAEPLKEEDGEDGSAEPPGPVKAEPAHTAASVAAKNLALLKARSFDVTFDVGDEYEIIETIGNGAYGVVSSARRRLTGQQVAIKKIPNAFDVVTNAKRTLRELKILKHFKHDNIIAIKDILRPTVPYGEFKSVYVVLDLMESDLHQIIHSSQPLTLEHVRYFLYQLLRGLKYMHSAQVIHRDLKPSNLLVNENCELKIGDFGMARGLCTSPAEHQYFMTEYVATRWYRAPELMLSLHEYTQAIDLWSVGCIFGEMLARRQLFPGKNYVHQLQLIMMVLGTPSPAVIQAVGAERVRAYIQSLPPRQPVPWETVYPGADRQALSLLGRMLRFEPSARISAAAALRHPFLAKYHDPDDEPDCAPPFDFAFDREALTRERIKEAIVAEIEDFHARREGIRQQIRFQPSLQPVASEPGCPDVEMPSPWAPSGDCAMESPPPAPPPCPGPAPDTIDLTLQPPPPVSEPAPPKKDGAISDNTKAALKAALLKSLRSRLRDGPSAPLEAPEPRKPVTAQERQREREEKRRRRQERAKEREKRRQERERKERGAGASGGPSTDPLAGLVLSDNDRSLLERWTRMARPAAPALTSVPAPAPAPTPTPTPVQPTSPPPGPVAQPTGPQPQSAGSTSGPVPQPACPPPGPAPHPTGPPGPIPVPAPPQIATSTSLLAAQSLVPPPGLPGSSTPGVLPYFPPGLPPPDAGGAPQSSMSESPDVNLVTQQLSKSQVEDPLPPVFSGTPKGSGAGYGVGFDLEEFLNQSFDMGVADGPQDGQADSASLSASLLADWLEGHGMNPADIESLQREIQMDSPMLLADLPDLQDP

As usually defined, the inhibition is the relative decrease from the control value, in per cent. Take `Clc1ccc(C(c2ccc(Cl)cc2)C(Cl)(Cl)Cl)cc1`: the nuclear beta-catenin stimulation is 0.9% (inactive) in [1] (at 10 µM) and -0.7% in test [1] (stimulation, at 2 µM). The insulin secretion stimulation in [2] was 2.7% (inactive). For the same compound, in [3], the viability decrease was 94.4% (active). Moreover, in [4], the tube area decrease was 18.6% (inactive). Also, in [5], the GLP1 secretion stimulation was 2.8% (inactive). Moreover, the inhibition of viability in test [6] was 73.4% (active). Also, the viability decrease (inhibition) in test [7] is 124% (active); in test [8], 84.5% (active). Besides, in test [9], the inhibition was 4.6% (inactive). Besides, the luciferase signal in [10] is 48 AU (inactive).
`CC1Sc2c(C(=O)O)c(=O)c3cc(F)c(N4CCNCC4)cc3n21` (stereo not given): the nuclear beta-catenin stimulation in test [1] (at 10 µM) is -0.2% (inactive); in test [1] (stimulation, at 2 µM), 2.5%. The insulin secretion stimulation in [2] was 1.4% (inactive). Besides, the viability decrease in test [3] is 43.4% (inactive). Moreover, in test [4], the tube area decrease is -8.5% (inactive). The GLP1 secretion stimulation in [5] was 2.3% (inactive). For the same compound, the inhibition of viability in [6] was 50.6% (active). Also, the viability decrease (inhibition) was 40.9% (inactive) in [7] and 40.8% (inactive) in [8]. For the same compound, in test [11] (counts scaled to control wells, 1 = unselective), the red/green cell ratio (normalised) was 1.16 (inactive). Besides, the normalised cell number came to 1 in test [11] (setting [18]) and 1.16 in [11] (setting [19]).
Usually viability stands for a read-out of living cells in per cent, often relative to untreated cells. Regarding `O=P1(NCCCl)OCCCN1CCCl` (stereo not given), the parasite load remaining in [12] was 91% (inactive) and 76.7% (inactive) and 18.8% (inactive). In test [12], the viability is 94% and 95.7% and 66%. Besides, the nuclear beta-catenin stimulation in test [1] (at 10 µM) is 1.1% (inactive); in [1] (stimulation, at 2 µM), 0.8%. In test [2], the insulin secretion stimulation is 2.9% (inactive). Also, the viability decrease in [3] is -25.5% (inactive). Besides, the tube area decrease in [4] is 9.8% (inactive). Besides, in [5], the GLP1 secretion stimulation is -0.1% (inactive). Besides, the inhibition of viability in test [6] was 7.23% (inactive). Moreover, the viability decrease (inhibition) is -16.8% (inactive) in test [7] and -5.2% (inactive) in test [8]. The red/green cell ratio (normalised) in test [11] was 1.03 (inactive). Besides, the normalised cell number in test [11] (setting [18]) was found to be 1.08; in test [11] (setting [19]), 1.11. Also, in test [13], the activity remaining was 114% (inactive). The z-score in [14] (setting [20]) was -0.402 (inactive) and 0.719 (inactive) and 0.667 (inactive); in test [14] (setting [21]), -0.0632 and -0.341 and -0.186; in test [16], 0.08 (inactive). Besides, the remaining NAD in test [15] was 10 nM (inactive). Moreover, the luciferase signal in [10] was 44 AU (inactive).
With `CN[C@@H]1C[C@@H](c2ccc(Cl)c(Cl)c2)c2ccccc21`, in test [12], the parasite load remaining is 4.35% (inactive). Also, the viability in test [12] was determined as 29.3%. The nuclear beta-catenin stimulation is 63.1% (active) in test [1] (at 10 µM) and 1.4% in [1] (stimulation, at 2 µM). Further, the insulin secretion stimulation in test [2] is 6.2% (inactive). Also, the viability decrease in test [3] was 99.9% (active). Moreover, the tube area decrease in test [4] is 108% (active). The GLP1 secretion stimulation in test [5] is -0.3% (inactive). For the same compound, in [6], the inhibition of viability is 100% (active). For the same compound, the viability decrease (inhibition) was 103% (active) in test [7] and 102% (active) in test [8]. Further, the fold change was 0.889 (inactive) and 0.782 (inactive) in test [17] (stronger effect = lower value); 0.588 and 1.76 in [17] (setting [22]). In addition, the cell count in test [17] (setting [23]) was 306 and 538; in test [17] (setting [24]), 344 and 689. Also, the z-score in [14] (setting [20]) was -1.52 (inactive); in [14] (setting [21]), -1.03; in test [16] it was -1.29 (inactive) and -0.78 (inactive).
Turning to `CN(C)C(=O)Oc1cc(OC(=O)N(C)C)cc(C(O)CNC(C)(C)C)c1` (stereo not given), the parasite load remaining in [12] was 140% (inactive) and 77.2% (inactive) and 45.2% (inactive). The viability in [12] is 97.8% and 75.7% and 103%. In addition, the nuclear beta-catenin stimulation in test [1] (at 10 µM) is 0.1% (inactive); in [1] (stimulation, at 2 µM), 4.2%. Besides, the insulin secretion stimulation in test [2] was 0.9% (inactive). For the same compound, in test [3], the viability decrease is -5.7% (inactive). The tube area decrease in test [4] was -4% (inactive). Moreover, the GLP1 secretion stimulation in test [5] was 12.7% (inactive). Further, the inhibition of viability in test [6] is -0.23% (inactive). Further, the viability decrease (inhibition) in test [7] was -17% (inactive); in test [8] it was -13% (inactive). In addition, in test [11], the red/green cell ratio (normalised) is 0.71 (inactive). For the same compound, the normalised cell number in [11] (setting [18]) stood at 1.3; in test [11] (setting [19]), 0.92. The activity remaining in [13] was 118% (inactive). The fold change in test [17] (stronger effect = lower value) is 0.804 (inactive) and 0.911 (inactive) and 0.913 (inactive); in test [17] (setting [22]), 1.26 and 0.519 and 1.12. In addition, the cell count is 8290 and 8600 and 10000 in [17] (setting [23]); 10300 and 9440 and 11000 in test [17] (setting [24]). Further, the z-score was -0.119 (inactive) and 0.142 (inactive) and -0.358 (inactive) in [14] (setting [20]); -0.285 and -0.41 and -0.25 in test [14] (setting [21]); 0.805 (inactive) in test [16]. Also, the remaining NAD in [15] is 10 nM (inactive). Moreover, in test [10], the luciferase signal was 80 AU (inactive).
